The record followed here is PubChem BioAssay AID624331 (National Center for Advancing Translational Sciences (NCATS), 2012).

Results filed as inconclusive are left out. Calls of active or inactive are those of the source. The call rests on the fitted dose curve; in most records, active means well fitted activation curve with a large enough effect; inconclusive means small, poorly fitted or top-dose-only effect; inactive means no such curve, though single readings can be large or run the other way.
Potency means the concentration at half of the fitted maximal effect.

This experiment is described as follows: qHTS assay for re-activators of p53 using a Luc reporter: Hit Validation with no p53 Expressed. On activity change, positive = activation: 0% is about no effect. The following applies: p53-null cells, luciferase reporter counter-screen; series mostly up to 46.1 µM; activity change, positive = activation: at the top concentration. The text has this:
The p53 tumor suppressor plays a key role in suppression of tumorigenesis and in human carcinogenesis. It is frequently found inactivated in human cancers, mainly by point mutation. These point mutations are found in a wide variety of human cancers and a majority of them affect the DNA binding domain of the protein. The point mutations either alter native p53 conformation or abolish DNA contact. Additionally, cancer cells with p53 mutations are more resistant to chemo-radiation therapies.
This counter screen was run against the hits identified from the primary screen. It uses a cell line that was not transfected with p53. Compounds that show activity in this counter screen show unspecific activation of the assay system and are excluded from further consideration.
NIH Chemical Genomics Center [NCGC]
NIH Molecular Libraries Probe Production Centers Network [MLPCN]
Assay Provider (PI): Yi Sung, University of Michigan at Ann Arbor
5ul of 1000 cells per well are dispensed in all wells except column 4, into white solid-bottom TC-treated Kalypsys plates. The cells are kept in Opti-MEM and supplemented with 10% FBS and dispensed using a Multidrop (Thermo). Then using the Kalypsys pin-tool, 23nl of compounds are pinned. The compounds are starting concentration at 10mM, with 1:5 dilution, 4 points, and the control compound nocodazole is pinned in column 1 at 25mM, 1:3 dilution, in duplicate, 25mM nocodazole is pinned in column 2. Please note, all concentrations are working concentrations. 5ul of 1pM purified luciferase enzyme is dispensed using the Kalypsys dispenser in column 4. Plates are incubated for 24 hrs at 37 deg C, 5% CO2, and 95% humidity. Then 4ul of the detection reagent Amplite (ABD Bioquest) is added using the Kalypsys dispenser. Plates are incubated for 10 min at ambient room temperature and are then read on the ViewLux (Perkin Elmer) using a clear filter for a luminescent read-out.
A general note: In qHTS, concentration-response curves come from the screen itself.
For `Cc1cc(C)c2nc(NNC(=O)c3ccc(S(=O)(=O)N4CCc5ccccc5C4)cc3)sc2c1`, the “activity change, positive = activation” value was 68.3% (inactive). With `CCN(Cc1ccccc1)C(=O)CN1C(=S)NC(C)(C)CC1C` (stereo not given), the “activity change, positive = activation” value is -54% (inactive).

As for `CC1CCN(C(=O)c2cc(-c3ccccc3O)on2)CC1`, the “activity change, positive = activation” value is 113% (inactive).

For the molecule `COc1ccc2nc(NC(=O)Nc3ccccc3OC)sc2c1`, the “activity change, positive = activation” value is -21.1% (inactive).

Consider `O=C(c1cnn(-c2ccccc2)c1)c1ccccc1O`, for which the “activity change, positive = activation” value was 53.1% (inactive). As for `CN(/N=C/c1ccc2c(c1)OCO2)c1ccccc1`, the “activity change, positive = activation” value is 12.6% (inactive). Consider `Cc1cc(-c2ccccc2)n2ncc(-c3ccccc3)c2n1`, for which the Potency is 1840 nM (active). `Cc1cccc(NC(=S)NC(=O)C2CC2)c1`: the “activity change, positive = activation” value was 19.6% (inactive). Same read-out and setting: in the case of `Cc1ccc(OCCCNCCO)c(Br)c1` it was 61% (inactive); in that of `Cc1occc1C(=O)NNC(=S)Nc1ccccc1C(F)(F)F`, 1.85% (inactive). For the molecule `Cc1ccccc1C(=O)Nc1ccc(Br)cn1`, the “activity change, positive = activation” value is 27.2% (inactive). For the molecule `Cc1ccc(C(=O)CC(Nc2ccc(F)cc2)c2ccccc2)cc1` (stereo not given), the “activity change, positive = activation” value is 78.9% (inactive). As to `O=C(COC(=O)c1cc2ccccc2oc1=O)Nc1cccc(S(=O)(=O)N2CCCCCC2)c1`, the “activity change, positive = activation” value was -57.6% (inactive).

Take `c1ccc(-c2cc3cc4c(cc3cn2)OCO4)cc1`: the “activity change, positive = activation” value was 67.8% (inactive).

Regarding `Cc1cs/c(=N/C(=S)Nc2ccccc2)n1C`, the Potency is 1300 nM (active).

For `Cc1ccc(C(=O)OC(C)C(=O)Nc2ccc3c(c2)OCO3)c(O)c1` (stereo not given), the “activity change, positive = activation” value is -29.5% (inactive). Still for that read-out and setting: the same measure for `CCC(C)C(=O)N1CCc2cc(-c3csc(N)n3)ccc21` (stereo not given): 31.1% (inactive); for `COc1cccc(C(=O)c2sc(NC(C)C)nc2N)c1`: 16.8% (inactive).

Turning to `CN(C)c1ccc(NC(=O)CCCc2ccccc2)cc1`, the “activity change, positive = activation” value is 91.2% (inactive). The same measure, in the same setting: in the case of `Cc1cccc(-c2noc(CCC(=O)N3CCN(c4cc(C)ccc4C)CC3)n2)c1` it was -1.43% (inactive); in that of `CCCCC(=O)N1CCCC(C)C1` (stereo not given), 20.3% (inactive).

Regarding `Cc1ccc(-c2cc(-c3ccccc3Cl)[nH]n2)c(O)c1`, the “activity change, positive = activation” value is 32.1% (inactive). On the same count and under the same terms, the same measure for `CCn1c(=O)c2ccccc2n(Cc2ccccc2C)c1=O`: 55.8% (inactive). In the case of `O=C(O)c1ccc(N/N=C/c2ccc3ncccc3c2)cc1`, the “activity change, positive = activation” value is -33.2% (inactive). Still for that read-out and setting: the same measure for `CCCN(C(=O)c1cccc(S(=O)(=O)N2CCCc3ccccc32)c1)C1CCS(=O)(=O)C1` (stereo not given): -22.7% (inactive); for `O=C(CCc1nc(-c2ccccc2F)no1)NC1CCCCCC1`: -21.5% (inactive); for `O=C(Nc1nc2ccccc2s1)c1ccc2c(c1)OCO2`: 13.9% (inactive). Still for that read-out and setting: in the case of `CCOc1cccc(-c2nc3cc(C)ccc3o2)c1` it was 40.1% (inactive); in that of `CC(C)(C)c1ccc(S(=O)(=O)N2CCSC2)cc1`, 51.7% (inactive); in that of `COc1ccc(CCNC2CCC(c3ccccc3)CC2)cc1` (stereo not given), -20.8% (inactive). The same measure, in the same setting: the same measure for `COc1ccc(S(=O)(=O)NC2CC(C)(C)NC(C)(C)C2)c2ccccc12`: 9.79% (inactive); for `O=C(Nc1nc(-c2cccs2)cs1)c1ccc([N+](=O)[O-])o1`: -36.5% (inactive).

In the case of `COc1ccc(CCC(=O)Nc2ccc(-c3noc(-c4ccc(OC)c(OC)c4)n3)cc2)cc1`, the “activity change, positive = activation” value is 10.6% (inactive). Still for that read-out and setting: the same measure for `Cc1ccc(C)c(Oc2cc(NC(=O)CCCn3nc(C)c([N+](=O)[O-])c3C)cc([N+](=O)[O-])c2)c1`: -48.2% (inactive); for `Cc1cccc(NC(=O)Nc2ccc(C)cc2Br)c1`: 6.7% (inactive); for `COc1ccc(C2/C(=C(/O)c3ccc(C)cc3)C(=O)C(=O)N2CCCN2CCOCC2)cc1` (stereo not given): -2.06% (inactive). Turning to `CCOC(=O)c1[nH]nc(C(=O)c2ccc(Br)cc2)c1O`, the “activity change, positive = activation” value is -4.51% (inactive). Turning to `COc1ccc(-c2nnc(-c3ccc(Br)o3)o2)cc1OC`, the “activity change, positive = activation” value is -12.7% (inactive). Still for that read-out and setting: in the case of `CC(C)CCn1cnc2c(cnn2-c2ccc(F)cc2)c1=O` it was 30% (inactive). Consider `CC(=O)/C=C(\C)Nc1ccc(-c2cnc(-c3ccccc3)o2)cc1`, for which the “activity change, positive = activation” value was 2.82% (inactive).
